Results published in PubChem BioAssay (NCATS).
Records with an inconclusive call do not appear. A number with no mark means an inactive call. Activity calls are given as the source filed them. The call rests on the fitted dose curve; in most records, active means well fitted cell-killing curve with a large enough effect; inconclusive means small, poorly fitted or top-dose-only effect, or effect the other way; inactive means no such curve, though single readings can be large or run the other way.

Tests used:
[1] = Quantitative High-Throughput drug screen in 47 multiple myeloma cell lines against the NCATS MIPE library collection: L363_DSMZ cell viability assay (AID 1918984); settings: L363 myeloma viability, CellTiter-Glo ATP luminescence, 48 h; viability (% of control): at 45.8 µM (top of the series); further: nearly all actives have a fitted effect of over 40% in size
How it was run: (§1)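 qHTS format: cells plated (500/well), pin-dosed with MIPE 4.0 compounds, kept 48 h at 37 °C. Readout was CellTiter-Glo luminescence, median RLU.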

[2] = Quantitative High-Throughput drug screen in 47 multiple myeloma cell lines against the NCATS MIPE library collection: OCIMY7_PLB cell viability assay (AID 1918987); settings: OCI-MY7 myeloma viability, CellTiter-Glo ATP, 48 h; viability (% of DMSO): at 45.8 µM (top of the series); further: nearly all actives have a fitted effect of over 65% in size
How it was run: as §1

[3] = Quantitative High-Throughput drug screen in 47 multiple myeloma cell lines against the NCATS MIPE library collection: OPM1_PLB cell viability assay (AID 1918989); further: nearly all actives have a fitted effect of over 40% in size;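 on viability (% of control): 100% = DMSO-only wells and 0% = media-only wells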
How it was run: as §1

[4] = Quantitative High-Throughput drug screen in 47 multiple myeloma cell lines against the NCATS MIPE library collection: SKMM1_PLB cell viability assay (AID 1919863); settings: SKMM1 myeloma viability, CellTiter-Glo ATP, 48 h; viability: active compounds read low; further: nearly all actives have a fitted effect of over 35% in size
How it was run: as §1

[5] = Quantitative High-Throughput drug screen in 47 multiple myeloma cell lines against the NCATS MIPE library collection: UTMC2_PLB cell viability assay (AID 1919868); settings: CellTiter-Glo ATP luminescence, 48 h; viability (% of DMSO control): at 45.8 µM (top of the series); further: nearly all actives have a fitted effect of over 55% in size;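 on viability (% of DMSO control): 100% = DMSO-only wells and 0% = media-only wells without cells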
How it was run: as §1

[6] = Quantitative High-Throughput drug screen in 47 multiple myeloma cell lines against the NCATS MIPE library collection: PE2_PLB cell viability assay (AID 1919869); further: nearly all actives have a fitted effect of over 35% in size;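 on viability (% of control): 100% = DMSO-only wells and 0% = cell-free media-only wells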
How it was run: as §1

[7] = Quantitative High-Throughput drug screen in 47 multiple myeloma cell lines against the NCATS MIPE library collection: OPM2_DSMZ cell viability assay (AID 1919872); further: nearly all actives have a fitted effect of over 30% in size
How it was run: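 Inhibition of cell viability is measured here. Each line was plated at 500 cells per well, treated with MIPE 4.0 drugs, kept 48 hours at 37C, then assayed for ATP content by CellTiter-Glo luminescence.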

[8] = Quantitative High-Throughput drug screen in 47 multiple myeloma cell lines against the NCATS MIPE library collection: KMS11_JCRBsus cell viability assay (AID 1919873); further: nearly all actives have a fitted effect of over 50% in size;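 on viability (% of control): 100% = DMSO-only wells and 0% = media-only wells without cells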
How it was run: as §1

[9] = Quantitative High-Throughput drug screen in 47 multiple myeloma cell lines against the NCATS MIPE library collection: OCIMY5_PLB cell viability assay (AID 1918988); further: nearly all actives have a fitted effect of over 65% in size
How it was run: as §1

[10] = Quantitative High-Throughput drug screen in 47 multiple myeloma cell lines against the NCATS MIPE library collection: U266_ATCC cell viability assay (AID 1919864); further: nearly all actives have a fitted effect of over 35% in size;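 on viability (% of DMSO control): 0% = media-only wells without cells and 100% = DMSO-only wells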
How it was run: as §1

[11] = Quantitative High-Throughput drug screen in 47 multiple myeloma cell lines against the NCATS MIPE library collection: XG6_PLB cell viability assay (AID 1919865); further: nearly all actives have a fitted effect of over 40% in size;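 on viability (% of control): 100% = DMSO-only wells and 0% = media-only wells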
How it was run: as §1

[12] = Quantitative High-Throughput drug screen in 47 multiple myeloma cell lines against the NCATS MIPE library collection: XG1_PLB cell viability assay (AID 1919866); further: nearly all actives have a fitted effect of over 35% in size
How it was run: as §1

[13] = Quantitative High-Throughput drug screen in 47 multiple myeloma cell lines against the NCATS MIPE library collection: VP6_DJ cell viability assay (AID 1919867); further: nearly all actives have a fitted effect of over 40% in size;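 on viability (% of DMSO): 100% = DMSO-only wells and 0% = wells with media alone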
How it was run: as §1

[14] = Quantitative High-Throughput drug screen in 47 multiple myeloma cell lines against the NCATS MIPE library collection: PCM6_Riken cell viability assay (AID 1919870); further: nearly all actives have a fitted effect of over 30% in size;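 on viability (% of control): 100% = DMSO-only wells and 0% = media-only wells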
How it was run: as §1

[15] = Quantitative High-Throughput drug screen in 47 multiple myeloma cell lines against the NCATS MIPE library collection: RPMI8226_ATCC cell viability assay (AID 1919871); further: nearly all actives have a fitted effect of over 30% in size
How it was run: as §1

[16] = Quantitative High-Throughput drug screen in 47 multiple myeloma cell lines against the NCATS MIPE library collection: KMS28BM_JCRB cell viability assay (AID 1919874); further: nearly all actives have a fitted effect of over 35% in size
How it was run: as §1
Potency means the concentration at half of the fitted maximal effect.

| SMILES | Potency [1] | Potency [2] | Potency [3] | viability [4] [%] | Potency [5] | Potency [6] | Potency [7] | Potency [8] | Potency [9] | Potency [10] | Potency [11] | Potency [12] | Potency [13] | Potency [14] | Potency [15] | Potency [16] | Potency [4] |
| --- | --- | --- | --- | --- | --- | --- | --- | --- | --- | --- | --- | --- | --- | --- | --- | --- | --- |
| C[C@H](CCC(=O)O)[C@H]1CC[C@H]2[C@H]3[C@@H](CC[C@]12C)[C@@]1(C)CC[C@@H](O)C[C@H]1C[C@@H]3O | inactive | inactive | inactive | 120 | inactive | inactive | 6.62 µM (active) | inactive | – | – | – | – | – | – | – | – | – |
| CCN(CCO)CCCOc1ccc2c(Nc3cc(CC(=O)Nc4cccc(F)c4)[nH]n3)ncnc2c1 | inactive | – | inactive | 116 | 0.0743 µM (active) | inactive | – | inactive | 0.264 µM (active) | inactive | 16.6 µM (active) | 0.0418 µM (active) | inactive | – | – | – | – |
| C=C1c2cccc(O)c2C(O)=C2C(=O)[C@@]3(O)C(O)=C(C(N)=O)C(=O)[C@@H](N(C)C)[C@@H]3[C@@H](O)[C@H]12 | inactive | 9.35 µM (active) | 23.5 µM (active) | – | – | – | – | inactive | 18.7 µM (active) | – | – | – | – | – | – | – | – |
| CC(C)=CCCC(C)=CCCC(C)=CCCC(C)=CCCC(C)=CCCC(C)=CCCC(C)=CCCC(C)=CCCC(C)=CCO | inactive | inactive | – | – | inactive | inactive | inactive | – | – | – | inactive | inactive | – | inactive | inactive | inactive | – |
| CN(C)CCOc1ccc(-c2nc(-c3ccc4c(c3)CCC4=NO)c(-c3ccncc3)[nH]2)cc1 | 6.62 µM (active) | – | 16.6 µM (active) | – | – | 16.6 µM (active) | 16.6 µM (active) | 11.8 µM (active) | 23.5 µM (active) | 26.4 µM (active) | 16.6 µM (active) | 18.7 µM (active) | 18.7 µM (active) | 10.5 µM (active) | 20.9 µM (active) | 9.35 µM (active) | 20.9 µM (active) |
| CN1C(=O)C[C@H](C(=O)N[C@@H](Cc2cnc[nH]2)C(=O)N2CCC[C@@H]2C(N)=O)NC1=O | inactive | inactive | 20.9 µM (active) | – | – | – | – | – | – | inactive | 10.5 µM (active) | 10.5 µM (active) | 10.5 µM (active) | – | inactive | – | – |
| O=C1NC(=O)C(=Cc2ccc(-c3ccc(F)cc3O)o2)S1 | 0.833 µM (active) | 3.72 µM (active) | 14.8 µM (active) | – | – | 7.43 µM (active) | – | – | – | inactive | 2.35 µM (active) | – | 2.96 µM (active) | – | 9.35 µM (active) | inactive | – |
| Cc1nc(C(=O)NCC(=O)O)c(O)c2ccc(Oc3ccccc3)cc12 | inactive | inactive | inactive | – | inactive | inactive | – | inactive | inactive | – | – | – | – | – | inactive | inactive | – |
| Nc1ccn([C@@H]2O[C@H](CO)[C@@H](O)[C@H]2O)c(=O)n1 | inactive | – | inactive | 113 | 0.001 µM (active) | inactive | inactive | inactive | inactive | – | – | inactive | – | inactive | inactive | – | – |
| O=C1CCCC(=O)C1C(=O)c1ccc(C(F)(F)F)cc1[N+](=O)[O-] | inactive | inactive | inactive | – | – | inactive | – | inactive | – | 20.9 µM (active) | inactive | inactive | – | inactive | – | inactive | – |
| CN(C)CCCNC(=O)c1ccc(-c2cc(O)c3ncccc3c2)cc1 | 20.9 µM (active) | – | 16.6 µM (active) | – | – | – | – | – | 20.9 µM (active) | 20.9 µM (active) | – | – | – | – | 18.7 µM (active) | – | 14.8 µM (active) |
| CC[C@]1(O)C[C@H]2CN(CCC3=c4ccccc4=N[C]3[C@@](C(=O)OC)(c3cc4c(cc3OC)N(C)[C@H]3[C@@](O)(C(N)=O)[C@H](O)[C@]5(CC)C=CCN6CC[C@]43[C@@H]65)C2)C1 | 0.132 µM (active) | 0.0662 µM (active) | – | – | 0.0053 µM (active) | – | – | – | – | 0.0935 µM (active) | inactive | – | – | – | 0.132 µM (active) | – | 0.0148 µM (active) |
| Nc1[nH]nc2nnc(-c3c(-c4ccccc4)nn4ccccc34)cc12 | 2.64 µM (active) | 0.209 µM (active) | – | – | 4.18 µM (active) | 9.35 µM (active) | – | 0.235 µM (active) | 20.9 µM (active) | 5.26 µM (active) | 3.72 µM (active) | 6.62 µM (active) | 1.66 µM (active) | 7.43 µM (active) | – | – | – |
| CC=C1C2C=C(C)CC1(N)c1ccc(=O)[nH]c1C2 (stereo unspecified) | inactive | inactive | inactive | – | – | inactive | inactive | inactive | – | inactive | inactive | inactive | – | – | inactive | – | – |
| CCOC(=O)N1c2ccc(C(F)(F)F)cc2[C@@H](N(Cc2cc(C(F)(F)F)cc(C(F)(F)F)c2)C(=O)OC)C[C@H]1CC | inactive | – | 3.32 µM (active) | – | – | – | 9.35 µM (active) | – | 4.69 µM (active) | – | – | – | – | inactive | 9.35 µM (active) | – | – |
| CCC(c1ccc(O)cc1)C(CC)c1ccc(O)cc1 (stereo unspecified) | inactive | – | – | – | – | inactive | inactive | – | 3.32 µM (active) | 3.32 µM (active) | 0.833 µM (active) | – | inactive | – | inactive | – | – |
| COc1cc(N2CCN(C)CC2)ccc1Nc1nc(N)c(C(=O)c2c(Cl)cccc2Cl)s1 | 20.9 µM (active) | – | 20.9 µM (active) | – | – | – | – | 18.7 µM (active) | 18.7 µM (active) | 18.7 µM (active) | – | 23.5 µM (active) | – | – | inactive | – | – |
| C=C[C@@H]1CN2CCC1C[C@@H]2C(O)c1ccnc2ccc(OC)cc12 (stereo partly specified) | inactive | – | – | – | inactive | inactive | inactive | inactive | 3.32 µM (active) | 10.5 µM (active) | – | – | – | – | – | inactive | – |
| Nc1nc(Cl)nc2c1ncn2[C@@H]1O[C@H](CO)[C@@H](O)[C@H]1F | 0.0526 µM (active) | – | 1.48 µM (active) | – | 0.332 µM (active) | 0.418 µM (active) | – | – | 0.0743 µM (active) | 1.48 µM (active) | 0.0235 µM (active) | – | 0.187 µM (active) | – | 2.35 µM (active) | 0.0235 µM (active) | – |
| COc1ccc2nc3cc(Cl)ccc3c(Nc3cc(CN4CCCC4)c(O)c(CN4CCCC4)c3)c2n1 | 16.6 µM (active) | – | – | – | – | 18.7 µM (active) | – | 16.6 µM (active) | 18.7 µM (active) | 23.5 µM (active) | 14.8 µM (active) | 18.7 µM (active) | – | 16.6 µM (active) | 18.7 µM (active) | 23.5 µM (active) | 14.8 µM (active) |
| COc1cc2nccc(Oc3ccc(NC(=O)Nc4ccc(F)cc4F)c(F)c3)c2cc1OC | inactive | – | – | – | inactive | – | 4.69 µM (active) | 2.09 µM (active) | 1.87 µM (active) | 11.8 µM (active) | inactive | inactive | – | – | – | 1.05 µM (active) | – |
| COc1ccc(CCN(C)CCCOc2ccc(S(=O)(=O)c3[nH]c4ccccc4c3C(C)C)cc2)cc1OC | inactive | – | 23.5 µM (active) | 110 | inactive | 18.7 µM (active) | inactive | – | – | 18.7 µM (active) | 26.4 µM (active) | – | – | – | 18.7 µM (active) | 13.2 µM (active) | – |
| Cc1cccc(Nc2nc(N[C@@H]3CCCC[C@H]3N)ncc2C(N)=O)c1 | 16.6 µM (active) | – | 16.6 µM (active) | – | 9.35 µM (active) | 18.7 µM (active) | – | 26.4 µM (active) | – | – | 0.743 µM (active) | 9.35 µM (active) | 5.26 µM (active) | 7.43 µM (active) | – | – | 23.5 µM (active) |
| CC=C(C(=CC)c1ccc(O)cc1)c1ccc(O)cc1 | 13.2 µM (active) | – | – | – | – | 20.9 µM (active) | 18.7 µM (active) | – | 16.6 µM (active) | – | 18.7 µM (active) | 16.6 µM (active) | 18.7 µM (active) | 20.9 µM (active) | – | – | – |
